# Results taken from PubChem BioAssay (EPA / NIEHS).
# Calls of active or inactive are those of the source. How the source made its calls: active means hit-call score of the fitted dose curve at least 0.9, where 1 is the maximum; inactive means score below 0.9.
# Molecular target: Hepatocyte nuclear factor 3-beta (Homo sapiens) (UniProt Q9Y261)
# Assay: ATG_FoxA2_CIS: Attagene CIS-FACTORIAL HepG2 Assay for human Forkhead box A2 (FOXA2) (AID 2282942)
# Conditions: HepG2 cis-reporter transcription factor activity, 24 h; actives raise or lower the signal
# Protocol: ATG_CIS is a cell-based, multiplexed-readout assay that uses HepG2, a human liver cell line, with measurements taken at 24 hours after chemical dosing in a 24-well plate.ATG_FoxA2_CIS is one of 52 assay component(s) measured or calculated from the ATG_CIS assay. It is designed to make measurements of mRNA induction, a form of inducible reporter, as detected with fluorescence intensity signals by Reverse transcription polymerase chain reaction (RT-PCR) and Capillary electrophoresis technology.Data from the assay component ATG_FoxA2_CIS was analyzed into 1 assay endpoint. This assay endpoint, ATG_FoxA2_CIS, was analyzed with bidirectional fitting relative to DMSO as the negative control and baseline of activity. Using a type of inducible reporter, measures of mRNA for gain or loss-of-signal activity can be used to understand the reporter gene at the transcription factor-level as they relate to the gene FOXA2. Furthermore, this assay endpoint can be referred to as a primary readout, because this assay has produced multiple assay endpoints where this one serves a reporter gene function. To generalize the intended target to other relatable targets, this assay endpoint is annotated to the dna binding intended target family, where the subfamily is forkhead box protein.
# Human liver HepG2 cells are transiently transfected with multiple reporter transcription units (MRTUs) in 6-well plates using FuGene 6 reagent (Roche; 3 ml FuGene/1 mg DNA). The MRTU constructs are regulated by a cis-regulating element (promoter). […] A major difference between the CIS and TRANS system is that in CIS activities of endogenous TFs are measured, whereas the TRANS assay evaluates changes in activities of exogenous, chimeric NR-Gal4 proteins. […] At the end of 24 hour incubation, total RNA was isolated using TriZol reagent (Invitrogen). The isolated RNA is then reverse-transcribed using oligo(dT) primer and Mo-MLV reverse transcriptase (Invitrogen) with DNAse I (Ambion) treatment for 30 min. The one-tenth of the produced cDNA was amplified by PCR using Taq DNA polymerase (Invitrogen) and two reporter sequence-specific primers. The PCR products were fluorescently labeled by primer extension with 6-arboxyfluorescein (6-FAM) 5'-labeled reporter sequence-specific primer (2 min at 95 C, 20 s at 68 C and 10 min at 72 C) and these products were digested with 5U of HpaI (New England Biolabs) for 2h at 37 C. The fragments were purified using Qiaquick PCR columns (Qiagen), analyzed on an ABI 3130xL genetic analyzer (Applied Biosystems) with peak positions identified by using a set of X-rhodamine (ROX)-labeled MapMarker1000 molecular weight standards (BioVentures). The raw capillary electrophoresis data was processed using Attagraph software (Attagene).
# Sequence of Hepatocyte nuclear factor 3-beta (Homo sapiens) (Q9Y261 whole entry, looked up): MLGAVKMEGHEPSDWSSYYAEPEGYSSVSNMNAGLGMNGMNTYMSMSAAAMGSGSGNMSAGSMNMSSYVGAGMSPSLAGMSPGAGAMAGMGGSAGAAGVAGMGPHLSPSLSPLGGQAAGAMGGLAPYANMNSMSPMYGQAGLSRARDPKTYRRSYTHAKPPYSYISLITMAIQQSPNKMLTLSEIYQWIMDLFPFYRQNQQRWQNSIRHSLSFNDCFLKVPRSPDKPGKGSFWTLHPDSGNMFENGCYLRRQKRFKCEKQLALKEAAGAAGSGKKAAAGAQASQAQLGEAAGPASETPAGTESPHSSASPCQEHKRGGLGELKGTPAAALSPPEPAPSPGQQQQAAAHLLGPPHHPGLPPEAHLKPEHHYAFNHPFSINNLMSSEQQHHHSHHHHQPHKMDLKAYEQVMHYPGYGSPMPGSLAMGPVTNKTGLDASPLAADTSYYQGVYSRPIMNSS
row,SMILES,outcome
1,CC(=O)c1cc2c(cc1C)C(C)(C)C(C)CC2(C)C (stereo not given),inactive
2,CCCCNP(N)(N)=S,inactive
3,CC(C)(C)C(O)C(Oc1ccc(-c2ccccc2)cc1)n1cncn1 (stereo not given),inactive
4,COc1ncc(F)c2nc(S(=O)(=O)Nc3c(F)cccc3F)nn12,inactive
5,CCC(C)c1cc([N+](=O)[O-])cc([N+](=O)[O-])c1OC(=O)C=C(C)C (stereo not given),inactive
6,[Cl-].[Cl-].[Cl-].[Yb+3],inactive
7,C=CC(=O)OCCCCOC(=O)C=C,inactive
8,O=[N+]([O-])O,inactive
9,CC(C)CCCCCCCOP(=O)(Oc1ccccc1)Oc1ccccc1,inactive
10,O=[N+]([O-])c1cc(C(F)(F)F)c(Cl)c([N+](=O)[O-])c1Cl,inactive
11,O=S(=O)(O)O,inactive
12,COc1cc(OC)c(OC)cc1C=O,inactive
13,Nc1ccccc1,inactive
14,CC(C)(Cl)Cl,inactive
15,[N-]=[N+]=CC(=O)OC[C@H](N)C(=O)O,inactive
16,CCCCOC(=O)CCC(=O)OCCCC,inactive
17,Cc1ccc(N(SC(F)(Cl)Cl)S(=O)(=O)N(C)C)cc1,inactive
18,C[N+](C)=CCl,inactive
19,CC(C)c1ccc(O)cc1,inactive
20,O=C(CCN1CC1)OCC(CO)(COC(=O)CCN1CC1)COC(=O)CCN1CC1,inactive

row,SMILES,outcome
1,CN(C)C(=O)C(c1ccccc1)c1ccccc1,inactive
2,Nc1ccc(-c2ccc(N)c(N)c2)cc1N,inactive
3,CN1C[C@H](C(=O)N[C@]2(C)O[C@@]3(O)[C@@H]4CCCN4C(=O)[C@H](Cc4ccccc4)N3C2=O)C=C2c3cccc4[nH]cc(c34)C[C@H]21,inactive
4,CC1(C)CC(=O)CC(C)(C)N1[O],inactive
5,CNC(=O)Oc1cc(C)c(SC)c(C)c1,inactive
6,CNC(=N[N+](=O)[O-])NCC1CCOC1 (stereo not given),inactive
7,BrCBr,inactive
8,O=c1[nH]c(Cl)c(Cl)cc1Cl,inactive
9,CCN(CC)C(=S)S,inactive
10,Nc1ccccc1C(=O)Oc1ccc2ccccc2c1,inactive
11,CC(C)(C)C(=O)CCl,inactive
12,COCC(=O)N(c1c(C)cccc1C)N1CCOC1=O,inactive
13,CCC(C)c1cc(C(C)(C)C)cc(-n2nc3ccccc3n2)c1O (stereo not given),inactive
14,CC(C)[C@@H](C(=O)O[C@@H](C#N)c1cccc(Oc2ccccc2)c1)c1ccc(Cl)cc1,inactive
15,CC(C)C#N,inactive
16,C=COCCCl,inactive
17,O=[N+]([O-])c1ccc(Cl)cc1,inactive
18,C[N+](C)(C)CC(=O)O,inactive
19,C=Cc1cccc(CCl)c1,inactive
20,S=c1[nH]c2ccccc2[nH]1,inactive
